Source: PubChem (The Scripps Research Institute Molecular Screening Center)
Most compounds without a hit are left out; they make up all but 4.5% or so of the library.
hcDAF12 agonist: H. contortus DAF-12 activation, primary screen. activation, % at 6.8 µM. HEK293 hcDAF-12 lit1-tk-luc reporter, luminescence; 0% DMSO, 100% Δ7-dafachronic acid. 370,000 compounds, 1.4% hits. AID 652067;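 active means activation above the mean of all tested compounds plus 3 SD, cut at about 5.5% in these data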;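 further: 100% = response to 3 µM Δ7-dafachronic acid high control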
DAX1 inh-1: DAX1 (NR0B1) inhibition, primary screen | inhibition, % at 6.8 µM | 370,000 compounds, 1.1% hits | HEK293T StAR-luciferase reporter, SF-1/DAX-1 repression relief;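 active means inhibition above the mean over all tested compounds plus 3 SD, cut at about 3.6% in these data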;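 further: 0% = DAX-1 cells with DMSO and 100% = cells lacking DAX-1 with DMSO; higher inhibition means more luminescence from relief of DAX-1 repression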
DAX1 inh-2: inhibits human nuclear receptor DAX1; P51843; HEK293 Gal4-DAX1 luciferase reporter, luminescence; inhibition, % at 6.75 µM; 340,000 compounds, 0.99% hits; AID 504766;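 active means inhibition above the mean over all tested compounds plus 3 SD, cut at about 4.2% in these data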;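 further: 0% = DAX1-transfected cells with DMSO and 100% = empty-vector control cells with DMSO; inhibition shows as a rise in luminescence from relieved DAX1 repression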
Target sequence (P51843 207-470 limits assumed): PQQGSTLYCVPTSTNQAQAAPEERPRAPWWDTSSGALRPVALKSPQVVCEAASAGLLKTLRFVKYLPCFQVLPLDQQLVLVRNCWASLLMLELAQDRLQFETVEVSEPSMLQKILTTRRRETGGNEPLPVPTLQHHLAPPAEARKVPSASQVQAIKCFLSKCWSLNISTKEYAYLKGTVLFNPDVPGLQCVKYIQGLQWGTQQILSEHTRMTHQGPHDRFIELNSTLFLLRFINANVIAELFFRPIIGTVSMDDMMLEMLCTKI
GAA850 FXN act: frataxin GAA850 promoter activation. 360,000 compounds, 0.56% hits. AID 540364. activation, % at 6 µM. HEK293 lucGAA850 FXN promoter luciferase reporter, 24 h; percent of 10 µM SAHA response;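 active means activation above the average of all compounds screened plus 3 SD, cutoff fixed separately per campaign, cut at about 7.5% in these data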;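 further: 0% = DMSO wells and 100% = 10 µM SAHA wells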
ssDAF-12 act: activators of S. stercoralis DAF-12 nuclear receptor; HEK293 ssDAF-12/GRIP1 lit1-tk-luc reporter, luminescence; % of 3 µM dafachronic acid response; activation, % at 6.8 µM; 370,000 compounds, 1% hits;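 active means activation above the mean over all tested compounds plus 3 SD, cut at about 0.9% in these data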;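 further: 0% = DMSO-only wells and 100% = 3 µM delta7-dafachronic acid wells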
hgDAF12 agonist: hgDAF-12 agonism, primary luciferase screen | activation, % at 6.8 µM | 370,000 compounds, 1.8% hits | HEK293 GAL4-hgDAF12 UAS-luciferase reporter, agonist luminescence; normalized to butyrate control;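 active means activation above a cutoff set at the mean of all screened compounds plus 3 SD, cut at about 10% in these data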;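 further: 0% = DMSO wells and 100% = sodium butyrate wells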
GAA30 counter: activates GAA30 frataxin promoter, counter-screen for GAA850 activators | shares compounds with GAA850 FXN act | AID 588350 | HEK293 lucGAA30 FXN promoter luciferase, 24 h; DMSO = 0%, 5 µM ipriflavone = 100% | 1,900 compounds, 66% hits | activation, % at 6 µM;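 active means mean activation above the mean of solvent-only control wells plus 3 SD, cut at about 22% in these data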;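 further: counterscreen of GAA850 promoter hits where activity marks nonselective or luminescence artifacts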
FXN GAA850 conf: GAA850 FXN promoter activation confirmation. AID 588351. shares compounds with GAA850 FXN act. 1,900 compounds, 86% hits. activation, % at 6 µM. HEK293 lucGAA850 FXN promoter luciferase reporter, 24 h; 100% = activation by SAHA;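 active means mean activation above a set limit taken from the primary screen, cut at about 8% in these data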;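 further: 0% = DMSO wells and 100% = 10 µM SAHA wells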
Starred values were filed as active, the others as inactive; nt = not tested or not shown.

SMILES	hcDAF12 agonist	DAX1 inh-1	DAX1 inh-2	GAA850 FXN act	ssDAF-12 act	hgDAF12 agonist	GAA30 counter	FXN GAA850 conf
O=C(Nc1nc(-c2cc(F)ccc2F)cs1)c1ccccn1	2	-1	0	6	-1	4	nt	nt
O=C(Cn1nc(-c2ccc(N3CCOCC3)c([N+](=O)[O-])c2)c2ccccc2c1=O)N1CCCCC1	-2	0	-1	8.3*	-2	-4	38*	14*
CC(=NN1CCN(Cc2ccccc2Cl)CC1)c1ccc(O)cc1	2	1	nt	nt	-1	1	nt	nt
COc1cccc(N=Nc2ccc(O)c3ncccc23)c1	-1	-2	-2	9.6*	-1	-4	-107	-33
CN(CC(=O)Nc1ccccc1Br)C(=O)c1ccccc1OCc1ccccc1Cl	-3	-1	-1	1	-1	-2	nt	nt
COc1ccc(C(=O)C(C)N(C(=O)c2ccc(Cl)cc2Cl)N2C(=O)C3C4C=CC(C4)C3C2=O)cc1 (stereo unspecified)	-2	-1	-1	7.8*	-1	-2	25*	14*
CC1(Cc2ccc(F)cc2)C(=O)Nc2ccc(S(=O)(=O)NC3CCCCC3)cc21 (stereo unspecified)	-2	1	nt	9.7*	-2	-4	0	7
CCNc1ccc(N=Nc2c(C)n(C)n(-c3ccccc3)c2=O)cc1	3	0	nt	8.4*	0	1	29*	13*
COc1ccc(Nc2cnn(-c3nc4ccccc4s3)c(=O)c2Cl)cc1	0	0	0	20*	0	2	31*	39*
Cc1ccc(S(=O)(=O)N2CCC(C(=O)NCc3cccs3)CC2)cc1	0	-1	nt	nt	-1	0	nt	nt
Cn1cc(C(=O)Nc2ccc3c(c2)CCC3)cn1	1	2	2	4	0	8	nt	nt
COC(=O)[C@]12C[C@H](CC(=O)NCCCCc3ccccc3)C(=O)N(Cc3ccco3)C1=C[C@H](C(C)C)O[C@@H]2C1CC1	-4	-1	nt	nt	-1	0	nt	nt
Cc1csc(NC(=O)CSc2ccccc2F)n1	1	1	1	12*	-1	8	78*	25*
O=C(NCCc1ccccc1)OCc1cn(Cc2ccc(C(F)(F)F)cc2)nn1	-4	0	nt	nt	-1	-1	nt	nt
Fc1ccc(Nc2ccnc(Nc3ccc(F)cc3)n2)cc1	3	0	0	8.4*	-1	9	107*	34*
C[C@@H]1C[C@H](O)c2cc(Cl)ccc2N1	1	1	0	-1	0	2	nt	nt
CN=C1SC(CC(=O)Nc2ccc(N3CCOCC3)cc2)C(=O)N1C (stereo unspecified)	1	1	2	13*	-1	-1	15	3
Cc1ccc(O)c(NC2=C(Cl)C(=O)N(Cc3ccccc3)C2=O)c1	0	-1	0	8.1*	-1	-2	21	12*
CN(C)c1ccc(O)c2c1CC1CC3[C@@H](N(C)C)C(=O)C(C(N)=O)=C(O)[C@]3(O)C(=O)C1=C2O (stereo partly specified)	-1	-1	-1	15*	-2	1	29*	10*
N#CCCN(C(=O)CSc1n[nH]c(=O)[nH]c1=O)c1ccccc1	-1	-2	-1	0	-1	1	nt	nt
CC[C@@]1(c2ccc(C)cc2)C(=O)N(C(=O)OC)N1C(=O)OC	-3	-2	nt	nt	-1	-1	nt	nt
COc1ccc(OC(F)(F)F)cc1CC1(C)C(=O)Nc2ccc(-c3ccsc3)cc21 (stereo unspecified)	-2	0	nt	13*	-1	1	17	9.0*
O=C(Nc1c(-c2ccc(F)cc2)nc2ncccn12)c1ccccc1	-2	-1	nt	nt	0	3	nt	nt
Cn1cc([N+](=O)[O-])c(C(=O)Nc2ccc(-c3nc4ccccc4o3)cc2)n1	-1	0	1	8.8*	-1	1	93*	31*
